Reference: PubChem BioAssay (NCATS)
“And” between values parts separate entries of the source, which are not always exact repeats. Equal values may be shown once. Results filed as inconclusive are left out. The source made the active and inactive calls. Unless noted, the call rests on the fitted dose curve; in most records, active means well fitted activation curve with a large enough effect; inconclusive means small, poorly fitted or top-dose-only effect; inactive means flat fitted curve, though single readings scatter.

assay: Confirmation and Secondary Assay for Modulators of Hemoglobin Beta Chain Splicing at IVS2 654 locus (AID 910); conditions: HeLa EGFP-654 splicing reporter, GFP fluorescence, 48 h; series mostly up to 46.1 µM;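 further: HeLa cells stably carrying EGFP split by mutant beta-globin IVS2-654 intron; per-well total GFP intensity by laser scanning cytometry after 2-day treatment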
In short: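 Readout: per-well total peak green fluorescence (488 nm ex, 500–520 nm em) from objects 5–250 µm, reflecting correct splicing of an EGFP-654 reporter. Compounds were applied for 2 days at 37 °C to overnight-plated HeLa EGFP-654 cells; controls were DMSO and 500 nM IVS2-654 PNA.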
Further: % of control where 0% means no effect.

outcome, inactive:
CN1C2CC(OC(=O)C(CO)c3ccccc3)C[C@@H]1[C@H]1OC21 (some centres undefined), COC(=O)C1C(O)CC[C@H]2CN3CCc4c([nH]c5ccccc45)C3C[C@H]12 (some centres undefined), COc1cc2c(cc1OC)C1C(=O)c3c(cc4c(c3O)C=CC(C)(C)O4)OC1CO2 (centres undefined)

assay: qHTS Assay for Identification of Small Molecule Agonists for Hypoxia Response Element Signaling Pathway (AID 914; active means well fitted activation curve with a large enough effect in the signal ratio, with a control signal flat, not every such curve was filed as active; the % refers to the signal ratio); conditions: ME-180 (cervical carcinoma) HRE-bla reporter, beta-lactamase ratio, CoCl2, 17 h; stronger effect = higher value
In short: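 In Opti-MEM containing 0.5% dialyzed FBS and 10 mM HEPES, ME-180 HRE-bla cells received a compound titration and EC50 CoCl2. They were incubated 17 hours, then CCF4-loaded 2.5 hours at room temperature before ratio reading.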

activation, inactive:
Cc1ccc2nc3nc4ccc[nH]c4cc3c2c1 -21.2%, CC(C)[C@@H](OCc1ccccc1)[C@H](C)/C=N\OC[C@@H](C)[C@H](OCc1ccccc1)C(C)C -1.89%, C[C@@H](c1ccccc1)N1C(=O)[C@H]2[C@@H]3[C@H](O)[C@H](O)CC(=O)[C@H]3CC[C@H]2C1=O -2.53% and -2.06%, Cc1cc2c(nc1C)CCCCN2C[C@H](O)CN1CCCc2nc(-c3ccc(Br)cc3)ccc21 -0.373%, COc1ccc(COC(=O)N/N=C2/C[C@@H](O)[C@@H](O)[C@@H]3[C@@H]4C(=O)N(Cc5ccc6c(c5)OCO6)C(=O)[C@H]4CC[C@@H]23)cc1 0.811%, CC(C)C(=O)N[C@H]1CCCN1C(=O)/C=C\c1ccccc1 4.87%, COc1ccc(COC(=O)N/N=C2/C[C@@H](O)[C@@H](O)[C@@H]3[C@@H]4C(=O)N(Cc5ccc6c(c5)OCO6)C(=O)[C@H]4CC[C@H]23)cc1 -9.34%, C/C(CCN1CCCc2nc(C)c(C)cc21)=N\O[C@@H](C)c1cn([C@@H]2COC[C@@H]2O)nn1 8.15%, CSCC[C@@H]1NC(=O)C/C=C\[C@@H](C)COC(=O)[C@@H](C)COC1=O -8.61%, CC(C)[C@@H](OCc1ccccc1)[C@H](C)/C=N\OC[C@@H](O)[C@@H]1O[C@@H]2OC(C)(C)O[C@@H]2[C@H]1O 7%, CO[C@H]1COC(=O)C/C=C\[C@@H](C)COC(=O)[C@@H](OCc2ccccc2)/C=C\[C@@H]1C -3.25%, CO[C@H]1COC(=O)[C@@H](C)COC(=O)[C@H](C)NC(=O)C/C=C\[C@H]1C -4.15%, COC(=O)C(C(=O)OC)[C@@H]1CCCC(=O)C1 -2.41%, CCN1C(=O)[C@H]2[C@H]3[C@H](O)[C@H](O)C/C(=N/OCc4ccccc4)[C@H]3CC[C@@H]2C1=O 7.18%, CC(C)[C@H](NC(=O)OC(C)(C)C)[C@@H](O)CC(=O)C(C)(C)C 3.44%, O=C(N/N=C1/C[C@@H](O)[C@@H](O)[C@@H]2[C@@H]3C(=O)N(c4cccc(Oc5ccccc5)c4)C(=O)[C@H]3CC[C@H]12)OCc1ccccc1 9.49%, COC(=O)C/C=C\[C@@H](C)[C@H]1C=C[C@H](O)[C@@H](CO)O1 10.7%, COC(=O)C/C=C\[C@@H](C)[C@@H](/C=N\O[C@@H](C)CN1CCCc2nc(C)c(C)cc21)NS(=O)(=O)c1ccc(C)cc1 4.52%, CSCC[C@@H]1NC(=O)C/C=C\[C@@H](C)COC(=O)[C@H](C)COC1=O 5.76%, CC(C)CO/N=C1/C[C@@H](O)[C@@H](O)[C@@H]2[C@@H]3C(=O)N(C4CCCCC4)C(=O)[C@H]3CC[C@H]12 -3.43%, CC(C)=CCC/C(C)=C/CO/N=C1/C[C@@H](O)[C@@H](O)[C@@H]2[C@@H]3C(=O)N(c4cccc(Oc5ccccc5)c4)C(=O)[C@H]3CC[C@H]12 7.14%, O=C(N/N=C1/C[C@@H](O)[C@@H](O)[C@@H]2[C@@H]3C(=O)N(c4cccc(Oc5ccccc5)c4)C(=O)[C@H]3CC[C@@H]12)OCc1ccccc1 -0.0366%, C#CCCCO/N=C1/C[C@@H](O)[C@@H](O)[C@@H]2[C@@H]3C(=O)N(c4cccc(Oc5ccccc5)c4)C(=O)[C@H]3CC[C@@H]12 -6.82%, CCN1C(=O)[C@H]2[C@H]3[C@H](O)[C@H](O)C/C(=N/OCc4ccccc4)[C@@H]3CC[C@@H]2C1=O -12.3%, C[C@H](c1ccccc1)N1C(=O)[C@H]2[C@@H]3[C@H](O)[C@H](O)CC(=O)[C@H]3CC[C@H]2C1=O 0.807%, O=C1C=C[C@@H](O)[C@H]2[C@@H]3C(=O)N(C[C@@H]4CCCO4)C(=O)[C@@H]3CC[C@H]12 -2.79%
